4 molecules from PubChem BioAssay (EPA / NIEHS) can be followed below.

Molecules are shown by their SMILES. Values joined by “and” are separate entries in the source; they are usually repeats but may differ in a detail not shown here. Equal entries are not always repeated. More than one record can exist for a structure, and the calls need not agree. Active and inactive are the calls of the source. How the source made its calls: active means hit-call score of the fitted dose curve at least 0.9, where 1 is the maximum; inactive means score below 0.9.

Holding throughout (conditions): mRNA level, 48 h; actives raise or lower the signal
Read-out in test [1]: Paternally Expressed 10 (PEG10), PEG10 (gene 23089)
As to the kind of experiment: LTEA_HepaRG_PEG10: Life Technologies and Expression Analysis (LTEA) Assay for Paternally Expressed 10 (PEG10) using HepaRG (AID 2283520). In short, it runs like this: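 Differentiated HepaRG cells exposed 48 h in serum-free induction medium to eight half-log concentrations topping at 100 uM, 0.5% DMSO, in duplicate. PEG10 mRNA quantified by TaqMan qRT-PCR, normalized to ACTB, GAPDH and POLR2A; bidirectional fit versus DMSO.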

Read-out in test [2]: Protein phosphatase 2A (PPP2R4), PTPA (gene 5524)
As to the kind of experiment: LTEA_HepaRG_PPP2R4: Life Technologies and Expression Analysis (LTEA) Assay for Protein phosphatase 2A (PPP2R4) using HepaRG (AID 2283522). Summed up:
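Differentiated human HepaRG cells in serum-free induction medium were exposed 48 h to 8 concentrations (top 100 µM, half-log steps, duplicate) in 0.5% DMSO. PPP2R4 mRNA was measured by TaqMan qRT-PCR, normalised to ACTB, GAPDH and POLR2A, and fitted bidirectionally versus DMSO.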

Read-out in test [3]: Phosphatase and tensin (PTEN), PTEN (gene 5728)
Nature of the test: LTEA_HepaRG_PTEN: Life Technologies and Expression Analysis (LTEA) Assay for Phosphatase and tensin (PTEN) using HepaRG (AID 2283523). Summed up:
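Read-out is PTEN transcript level by multiplexed TaqMan qRT-PCR after 48 h chemical treatment of human HepaRG cultures in serum-free induction medium. Concentrations spanned 100 uM downward in half-log steps, 0.5% DMSO throughout; activity fitted in both directions against vehicle.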

Read-out in test [4]: Pyruvate Dehydrogenase Kinase 4 (PDK4), PDK4 (gene 5166)
Nature of the test: LTEA_HepaRG_PDK4: Life Technologies and Expression Analysis (LTEA) Assay for Pyruvate Dehydrogenase Kinase 4 (PDK4) using HepaRG (AID 2283525). Summed up:
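In this multiplexed human HepaRG expression assay, cells are treated 48 h with test chemicals across an eight-point range starting at 100 uM. PDK4 mRNA changes, normalized to ACTB/GAPDH/POLR2A, are fitted in both directions relative to vehicle.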

Read-out in test [5]: NAD(P)H dehydrogenase [quinone] 1 (NQO1), NQO1 (gene 1728)
Nature of the test: LTEA_HepaRG_NQO1: Life Technologies and Expression Analysis (LTEA) Assay for NAD(P)H dehydrogenase [quinone] 1 (NQO1) using HepaRG (AID 2283526). Summed up: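 Differentiated human HepaRG cells in serum-free induction medium, dosed in duplicate for 48 h at 8 half-log concentrations up to 100 uM in 0.5% DMSO. NQO1 mRNA by qRT-PCR normalized to ACTB, GAPDH, POLR2A; bidirectional fit versus DMSO baseline.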

Read-out in test [6]: succinate dehydrogenase complex iron sulfur subunit B (SDHB), SDHB (gene 6390)
As to the kind of experiment: LTEA_HepaRG_SDHB: Life Technologies and Expression Analysis (LTEA) Assay for succinate dehydrogenase complex iron sulfur subunit B (SDHB) using HepaRG (AID 2283528). In short, it runs like this:
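A human HepaRG culture in serum-free induction medium received test chemicals for 48 h over an eight-point range capped at 100 uM. SDHB expression change was quantified by qRT-PCR.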

Read-out in test [7]: Signal transducer and activator of transcription 3 (Homo sapiens) (UniProt P40763)
As to the kind of experiment: LTEA_HepaRG_STAT3: Life Technologies and Expression Analysis (LTEA) Assay for Signal transducer and activator of transcription (STAT3) using HepaRG (AID 2283529). In short, it runs like this: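 Read-out is STAT3 mRNA level by qRT-PCR, normalized to three housekeeping genes, in human HepaRG liver cells treated for 48 h. Concentrations ran from 100 uM downward in half-log steps; curves were fitted for gain or loss relative to 0.5% DMSO.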

Read-out in test [8]: solute carrier (SLCO1B1), SLCO1B1 (gene 10599)
As to the kind of experiment: LTEA_HepaRG_SLCO1B1: Life Technologies and Expression Analysis (LTEA) Assay for solute carrier (SLCO1B1) using HepaRG (AID 2283530). Summed up: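 Human HepaRG cultures treated for 48 h with an eight-concentration half-log series topping at 100 uM; SLCO1B1 measured by qRT-PCR and fitted bidirectionally relative to DMSO.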

Read-out in test [9]: sulfotransferase 2A1 (SULT2A1), SULT2A1 (gene 6822)
Nature of the test: LTEA_HepaRG_SULT2A1: Life Technologies and Expression Analysis (LTEA) Assay for sulfotransferase 2A1 (SULT2A1) using HepaRG (AID 2283531). In short, it runs like this: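 Gene-expression endpoint in a human liver cell line: SULT2A1 mRNA change after 48 h chemical treatment, curves fitted in both directions relative to 0.5% DMSO vehicle. Concentrations spanned eight half-log steps from 100 uM.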

Read-out in test [10]: Transforming Growth Factor (TGFA), TGFA (gene 7039)
As to the kind of experiment: LTEA_HepaRG_TGFA: Life Technologies and Expression Analysis (LTEA) Assay for Transforming Growth Factor (TGFA) using HepaRG (AID 2283532). Summed up:
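HepaRG (human liver line), 48 h exposure, 8 conc. half-log down from 100 uM, 0.5% DMSO vehicle, duplicates; serum-free induction medium. TGFA mRNA by TaqMan qRT-PCR, ACTB/GAPDH/POLR2A normalization; gain/loss fit vs DMSO.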

Read-out in test [11]: Transforming Growth Factor (TGFB1), TGFB1 (gene 7040)
As to the kind of experiment: LTEA_HepaRG_TGFB1: Life Technologies and Expression Analysis (LTEA) Assay for Transforming Growth Factor (TGFB1) Transporter using HepaRG (AID 2283533). Summed up: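 Eight-point concentration-response (max 100 uM, half-log) in HepaRG under serum-free induction conditions, 48 h. TGFB1 mRNA by qRT-PCR, housekeeping-normalized.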

Read-out in a further test: TIMP1, TIMP1 (gene 7076)
Nature of the test: LTEA_HepaRG_TIMP1: Life Technologies and Expression Analysis (LTEA) Assay for TIMP1 using HepaRG (AID 2283534).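 On outcome: TaqMan qRT-PCR signal normalized to ACTB GAPDH and POLR2A housekeeping genes.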 In short, it runs like this: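 TIMP1 induction or repression in HepaRG cells after 48 h chemical exposure (eight concentrations, highest 100 uM), assessed by normalized qRT-PCR with bidirectional fitting to DMSO controls.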

Read-out in test [12]: Tumor necrosis factor receptor 1 (TNFRSF1A), TNFRSF1A (gene 7132)
Nature of the test: LTEA_HepaRG_TNFRSF1A: Life Technologies and Expression Analysis (LTEA) Assay for Tumor necrosis factor receptor 1 (TNFRSF1A) using HepaRG (AID 2283535). In short, it runs like this: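 Assay uses 48 h chemical treatment of differentiated HepaRG monolayers, tested in duplicate at eight concentrations from 100 uM downward in 0.5% DMSO. mRNA is normalized to ACTB, GAPDH and POLR2A, with induction or suppression fitted relative to vehicle.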

Read-out in test [13]: Thyroid Hormone Responsive (THRSP), THRSP (gene 7069)
Nature of the test: LTEA_HepaRG_THRSP: Life Technologies and Expression Analysis (LTEA) Assay for Thyroid Hormone Responsive (THRSP) using HepaRG (AID 2283536). Summed up: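 mRNA induction or loss relative to 0.5% DMSO vehicle was fitted bidirectionally across an eight-point curve whose highest exposure was 100 uM. Human HepaRG liver cells received chemicals in duplicate over 48 h before RNA extraction.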

Read-out in test [14]: UDP glucuronosyltransferase (UGT1A1), UGT1A1 (gene 54658)
As to the kind of experiment: LTEA_HepaRG_UGT1A1: Life Technologies and Expression Analysis (LTEA) Assay for UDP glucuronosyltransferase (UGT1A1) using HepaRG (AID 2283538). In short, it runs like this: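 HepaRG cells, 0.5% DMSO vehicle, 48 h exposure in serum-free induction medium to 8-point half-log series topping at 100 uM, in duplicate. UGT1A1 mRNA by Fluidigm qRT-PCR, normalized to ACTB/GAPDH/POLR2A; bidirectional fit versus DMSO.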

Read-out in test [15]: Cellular tumor antigen p53 (Homo sapiens) (UniProt P04637)
As to the kind of experiment: LTEA_HepaRG_TP53: Life Technologies and Expression Analysis (LTEA) Assay for Tumor Protein P53 (TP53) using HepaRG (AID 2283537). In short, it runs like this:
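Gain or loss of TP53 mRNA signal is scored relative to 0.5% DMSO after 48 h chemical treatment of HepaRG liver cells, tested in duplicate at eight half-log concentrations up to 100 uM.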

Read-out in test [16]: Nuclear factor erythroid 2-related factor 2 (Homo sapiens) (UniProt Q16236)
As to the kind of experiment: LTEA_HepaRG_NFE2L2: Life Technologies and Expression Analysis (LTEA) Assay for Nuclear factor erythroid 2-related factor 2 (NFE2L2) Transcription Factor using HepaRG (AID 2283527).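 Further: TaqMan qRT-PCR transcript level normalised to ACTB GAPDH and POLR2A housekeeping genes.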 In short, it runs like this:
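Transcript level of NFE2L2 is the read-out, measured by microfluidic TaqMan qRT-PCR and normalized to three housekeeping genes. Human HepaRG cultures received test chemical for 48 h at up to 100 uM in half-log steps. Gain or loss of signal is fitted relative to 0.5% DMSO.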

Sequence of Signal transducer and activator of transcription 3 (Homo sapiens) (P40763 whole entry, looked up): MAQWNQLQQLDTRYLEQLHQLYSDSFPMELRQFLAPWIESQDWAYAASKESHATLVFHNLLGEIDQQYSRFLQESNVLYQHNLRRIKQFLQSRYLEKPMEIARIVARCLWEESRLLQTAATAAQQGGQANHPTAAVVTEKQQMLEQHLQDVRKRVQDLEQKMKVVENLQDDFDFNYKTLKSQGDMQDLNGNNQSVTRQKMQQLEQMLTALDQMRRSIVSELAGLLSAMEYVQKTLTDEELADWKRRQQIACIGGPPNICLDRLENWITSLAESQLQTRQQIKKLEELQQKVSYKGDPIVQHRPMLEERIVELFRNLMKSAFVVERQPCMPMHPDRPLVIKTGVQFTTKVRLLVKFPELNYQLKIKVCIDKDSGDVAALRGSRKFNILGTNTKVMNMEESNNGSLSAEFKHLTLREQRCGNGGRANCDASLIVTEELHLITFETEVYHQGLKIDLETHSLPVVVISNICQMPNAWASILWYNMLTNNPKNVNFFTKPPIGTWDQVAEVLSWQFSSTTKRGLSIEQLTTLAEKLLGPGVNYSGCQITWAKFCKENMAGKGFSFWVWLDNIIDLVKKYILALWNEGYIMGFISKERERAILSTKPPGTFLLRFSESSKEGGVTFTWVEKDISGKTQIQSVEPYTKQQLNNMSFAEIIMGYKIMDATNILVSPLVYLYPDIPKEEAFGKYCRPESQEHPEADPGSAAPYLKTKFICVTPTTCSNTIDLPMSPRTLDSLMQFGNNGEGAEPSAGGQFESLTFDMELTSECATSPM
Sequence of Cellular tumor antigen p53 (Homo sapiens) (P04637 whole entry, looked up): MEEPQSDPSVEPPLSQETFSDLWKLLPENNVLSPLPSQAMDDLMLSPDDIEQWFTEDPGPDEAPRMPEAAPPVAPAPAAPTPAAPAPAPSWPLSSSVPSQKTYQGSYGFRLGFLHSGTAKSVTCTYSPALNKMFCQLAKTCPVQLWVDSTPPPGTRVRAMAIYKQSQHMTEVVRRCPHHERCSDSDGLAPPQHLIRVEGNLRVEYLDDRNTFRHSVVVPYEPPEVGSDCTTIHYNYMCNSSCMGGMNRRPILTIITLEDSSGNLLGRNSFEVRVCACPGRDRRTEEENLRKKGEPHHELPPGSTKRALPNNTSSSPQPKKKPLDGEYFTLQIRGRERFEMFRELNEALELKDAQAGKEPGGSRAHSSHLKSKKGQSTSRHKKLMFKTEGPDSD
Sequence of Nuclear factor erythroid 2-related factor 2 (Homo sapiens) (Q16236 whole entry, looked up): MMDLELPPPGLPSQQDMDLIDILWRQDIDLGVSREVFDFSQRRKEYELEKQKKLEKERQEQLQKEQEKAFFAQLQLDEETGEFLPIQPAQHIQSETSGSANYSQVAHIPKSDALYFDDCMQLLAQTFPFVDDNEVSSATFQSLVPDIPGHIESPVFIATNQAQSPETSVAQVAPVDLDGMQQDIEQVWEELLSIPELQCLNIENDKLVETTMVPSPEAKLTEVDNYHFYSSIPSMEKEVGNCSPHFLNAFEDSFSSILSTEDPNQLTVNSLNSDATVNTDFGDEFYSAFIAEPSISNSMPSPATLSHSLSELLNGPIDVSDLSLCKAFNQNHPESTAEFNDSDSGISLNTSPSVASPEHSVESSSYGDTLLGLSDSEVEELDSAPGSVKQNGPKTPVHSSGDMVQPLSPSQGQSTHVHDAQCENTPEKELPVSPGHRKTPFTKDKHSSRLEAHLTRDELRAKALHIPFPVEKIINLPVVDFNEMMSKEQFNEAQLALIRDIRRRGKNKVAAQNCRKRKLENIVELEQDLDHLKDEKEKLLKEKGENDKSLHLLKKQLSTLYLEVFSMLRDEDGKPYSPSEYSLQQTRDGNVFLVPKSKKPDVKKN

Consider `S=C(S)NCCNC(=S)S.[Mn+2].[S-]C([S-])=NCCN=C([S-])[S-].[Zn+2]`, for which the AC50 – broadly, the concentration at which the activity in the assay is half-maximal – in [1] was 110 nM (active) and 262 nM (active) and 190 nM (active); in test [2] it was 960 nM (active) and 2.26 µM (active); in [3], 1.75 µM (active) and 2.98 µM (active) and 2.22 µM (active); in [4], 3.66 µM (active) and 3.63 µM (active); in test [5], 0.903 µM (active); in test [6] it was 601 nM (active) and 552 nM (active) and 792 nM (active). Further, the AC50 in test [7] is 809 nM (active) and 549 nM (active) and 297 nM (active); in test [8], 1.25 µM (active) and 1.22 µM (active) and 1.54 µM (active); in test [9] it was 1.2 µM (active) and 1.29 µM (active) and 1.56 µM (active); in test [10], 4.16 µM (active) and 3.27 µM (active) and 4.59 µM (active); with TIMP1, TIMP1 (gene 7076), 6.38 µM (active); in [12] it was 1.21 µM (active) and 2.33 µM (active). Also, the AC50 in test [13] was 699 nM (active) and 352 nM (active) and 513 nM (active); in test [14], 1.25 µM (active) and 1.46 µM (active) and 1.2 µM (active). Also, the outcome in test [4] is “inactive”; in test [5], “inactive”; in test [11] it was “inactive”; with TIMP1, TIMP1 (gene 7076), “inactive”; in test [12] it was “inactive”.

On to `COCCO`, for which the call in test [1], in test [2], in test [3], in test [4], in test [5] and in test [6] was inactive. In addition, the outcome in test [7] is “inactive”; in [8], “inactive”; in test [9], “inactive”; in [10] it was “inactive”; in test [11], “inactive”; with TIMP1, TIMP1 (gene 7076), “inactive”. Further, the call in test [12], in test [13], in [15] and in test [14] was inactive.

For the molecule `S=C([S-])NCCNC(=S)[S-].[Mn+2]`, the AC50 in test [1] is 302 nM (active); in test [2] it was 5.29 µM (active); in test [3] it was 4.48 µM (active); in [4], 5.86 µM (active); in test [6], 1.77 µM (active); in test [7] it was 1.94 µM (active). The AC50 in test [8] is 3.85 µM (active); in test [9], 3.76 µM (active); in test [10], 7.01 µM (active); in [12], 3.32 µM (active); in [13] it was 835 nM (active); in [14], 2.75 µM (active). Also, the outcome is “inactive” in [5]; “inactive” in test [11]; “inactive” with TIMP1, TIMP1 (gene 7076).

Regarding `COC(=O)c1ccc(I)cc1S(=O)(=O)NC(=O)Nc1nc(C)nc(OC)n1`, the molecule was called inactive in [1], in test [2], in test [3], in [4], in [5] and in test [16]. Moreover, the outcome in test [6] was “inactive”; in test [8] it was “inactive”; in test [9], “inactive”; in test [10] it was “inactive”; in test [11], “inactive”; in the test with TIMP1, TIMP1 (gene 7076) it was “inactive”. Also, the outcome in test [12], in test [13] and in test [15] was inactive.
